Data taken from ChEMBL document CHEMBL3988442, “University of Dundee, Small-Polar-MMV Screening Library” (2021).

Assays:
[1] = biological target: T1, Aspartate--tRNA(Asp/Asn) ligase (Mycobacterium tuberculosis (strain ATCC 25618 / H37Rv)) (UniProt P9WFW3); test: Assay for Asp RNA synthetase-1 from Mycobacterium tuberculosis; assay type: functional; set-up: scale not given: direction of the effect not stated beside the values; conditions: 30 µM; note: in the data most compounds retested in dose-response had high values
T1 sequence (whole entry): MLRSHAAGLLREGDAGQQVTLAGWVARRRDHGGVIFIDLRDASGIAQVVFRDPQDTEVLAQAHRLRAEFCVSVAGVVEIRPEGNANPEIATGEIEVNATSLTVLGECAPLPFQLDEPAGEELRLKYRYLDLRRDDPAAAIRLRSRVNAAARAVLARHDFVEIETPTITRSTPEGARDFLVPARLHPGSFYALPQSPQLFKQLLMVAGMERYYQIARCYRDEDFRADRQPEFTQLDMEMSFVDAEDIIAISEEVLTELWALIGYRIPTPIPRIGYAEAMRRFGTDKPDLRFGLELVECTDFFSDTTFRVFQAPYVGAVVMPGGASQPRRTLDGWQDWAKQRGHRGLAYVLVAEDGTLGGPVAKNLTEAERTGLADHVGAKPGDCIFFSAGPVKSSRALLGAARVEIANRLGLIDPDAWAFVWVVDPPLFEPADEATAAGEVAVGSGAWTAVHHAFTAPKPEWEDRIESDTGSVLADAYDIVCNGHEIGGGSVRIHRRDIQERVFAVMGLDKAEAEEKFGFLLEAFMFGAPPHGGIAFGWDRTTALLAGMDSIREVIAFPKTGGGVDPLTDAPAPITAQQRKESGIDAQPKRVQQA

[2] = biological target: Shiga toxin 2 (Escherichia coli O157:H7) (UniProt P09385+P09386); test: E. coli 0.157:H7 Shiga Toxin SOP - stx2 screening assay; assay type: functional; set-up: scale not given: direction of the effect not stated beside the values; conditions: 30 µM

Question: With `Cc1noc([C@H]2C[C@@H]3CCN(CC4CC4)C[C@H]3O2)n1` as the compound, how does the Percent Effect [1] read?
Answer: 6.95%

Question: What about the Percent Effect [2] of the same compound?
Answer: -8.04%

Question: For `CCOc1ccccc1OC1CCN(C(=O)c2nc(=O)[nH][nH]2)CC1`, which Percent Effect [1] is on record?
Answer: -1.63%

Question: What about the Percent Effect [2] of the same compound?
Answer: -11.2%

Question: For `O=C(c1ccccn1)N1CCc2nc(-c3cnccn3)nc(O)c2C1`, which Percent Effect [1] is on record?
Answer: -1.53%

Question: And the Percent Effect [2]?
Answer: -15.6%

Question: `CCc1nccn1C1CCCN(C(=O)c2cnn(C)c2C2CC2)C1` (stereo unspecified) was tested. Which Percent Effect [1] did it give?
Answer: -4.23%

Question: What about the Percent Effect [2] of the same compound?
Answer: 21.1%

Question: Which Percent Effect [1] does the source give for `Cc1nc(C)n(CC2CCCN2Cc2cn(-c3ccccc3)nn2)n1` (stereo unspecified) here?
Answer: -2.81%

Question: And the Percent Effect [2]?
Answer: -8.85%

Question: Which Percent Effect [1] does the source give for `CCOc1ccc(C#N)cc1NCC(=O)Nc1cc(F)ccc1F` here?
Answer: -5.91%

Question: What about the Percent Effect [2] of the same compound?
Answer: 5.62%

Question: Which results are given for `CCc1noc(CN2CCCC2c2noc(C3CC3)n2)n1` (stereo unspecified)?
Answer: Percent Effect [1]: 0.459%; Percent Effect [2]: 12.9%

Question: What does the source list for `CN(Cc1nnc(C2CC2)n1C)C1CCN(Cc2ccccc2F)C1` (stereo unspecified)?
Answer: Percent Effect [1]: -3.49%; Percent Effect [2]: -40.3%

Question: For `Cc1ccc(C(=O)NS(=O)(=O)c2cc(Cl)ccc2Cl)c(=O)[nH]1`, which Percent Effect [1] is on record?
Answer: 0%

Question: And the Percent Effect [2]?
Answer: -9.88%

Question: What does the source list for `Cc1nc(C)n(CC2CCCCN2CCS(C)(=O)=O)n1` (stereo unspecified)?
Answer: Percent Effect [1]: -3.09%; Percent Effect [2]: -15.8%

Question: With `O=C(CO)N1CCC(c2cncc(-c3cccc(Cl)c3)n2)CC1` as the compound, how does the Percent Effect [1] read?
Answer: 4.78%

Question: And the Percent Effect [2]?
Answer: -9.28%

Question: What does the source list for `CC(C)(C)c1n[nH]cc1CN1CCc2nc3ccsc3c(=O)n2CC1`?
Answer: Percent Effect [1]: -0.849%; Percent Effect [2]: 12.6%

Question: What does the source list for `COc1c(C2CCCN2Cc2cc(C)no2)c(C)nn1C` (stereo unspecified)?
Answer: Percent Effect [1]: 3.61%; Percent Effect [2]: 18.1%

Question: For `Cc1cnn(C2CN(CC(=O)NCc3ccccn3)C2)c1`, which Percent Effect [1] is on record?
Answer: 5%

Question: And the Percent Effect [2]?
Answer: 21.1%

Question: For `CC(C#N)CSc1ccccc1NCC(=O)Nc1ccc(F)cc1` (stereo unspecified), which Percent Effect [1] is on record?
Answer: 2.19%

Question: What about the Percent Effect [2] of the same compound?
Answer: -7.42%

Question: `CC(C)CN1Cc2c(C(=O)N(C)C)ncn2-c2ccccc2S1(=O)=O` was tested. Which Percent Effect [1] did it give?
Answer: -2.86%

Question: What about the Percent Effect [2] of the same compound?
Answer: 4.89%

Question: For `O=S(=O)(c1ccccc1)N1CCCN(CCCn2ccnc2)CC1`, which Percent Effect [1] is on record?
Answer: -2.67%

Question: And the Percent Effect [2]?
Answer: -12.6%

Question: How did the Percent Effect [1] turn out when `c1cc2nccc(CC3CCCN(Cc4ncc[nH]4)CC3)c2cn1` (stereo unspecified) was run?
Answer: 5.02%

Question: And the Percent Effect [2]?
Answer: -54.1%
